Results on 15 compounds are retold here after ChEMBL document CHEMBL1961873, “Compounds: GSK PKIS; Assays: Nanosyn kinase panel” (2012).

For experiment [1], the target named is CDK3/Cyclin E (Homo sapiens) (UniProt P24864+Q00526). The conditions noted are these: at 1 µM.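 Note: each figure is a mean percent inhibition of the CDK3/cyclin E complex.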
The target of experiment [2] is Cyclin-dependent kinase 4 (Homo sapiens) (UniProt P11802). The conditions noted are these: at 0.1 µM.
Experiment [3] shares this target. The conditions noted are these: at 1 µM.
Experiment [4] concerns the target Cyclin-dependent kinase 5 (Homo sapiens) (UniProt Q00535). The conditions noted are these: at 0.1 µM.
For experiment [5] the target is unchanged. The conditions noted are these: at 1 µM.
In experiment [6] the target is Cyclin-dependent kinase 6 (Homo sapiens) (UniProt Q00534). The conditions noted are these: at 0.1 µM.
For experiment [7] the target is unchanged. The conditions noted are these: at 1 µM.
Experiment [8] has as its target Dual specificity protein kinase CLK2 (Homo sapiens) (UniProt P49760). The conditions noted are these: at 0.1 µM.
The target is the same in experiment [9]. The following applies: at 1 µM.
The target of experiment [10] is Dual specificity protein kinase CLK3 (Homo sapiens) (UniProt P49761). The following applies: at 0.1 µM.
Chain of Dual specificity protein kinase CLK3 (Homo sapiens) (P49761 whole entry, looked up): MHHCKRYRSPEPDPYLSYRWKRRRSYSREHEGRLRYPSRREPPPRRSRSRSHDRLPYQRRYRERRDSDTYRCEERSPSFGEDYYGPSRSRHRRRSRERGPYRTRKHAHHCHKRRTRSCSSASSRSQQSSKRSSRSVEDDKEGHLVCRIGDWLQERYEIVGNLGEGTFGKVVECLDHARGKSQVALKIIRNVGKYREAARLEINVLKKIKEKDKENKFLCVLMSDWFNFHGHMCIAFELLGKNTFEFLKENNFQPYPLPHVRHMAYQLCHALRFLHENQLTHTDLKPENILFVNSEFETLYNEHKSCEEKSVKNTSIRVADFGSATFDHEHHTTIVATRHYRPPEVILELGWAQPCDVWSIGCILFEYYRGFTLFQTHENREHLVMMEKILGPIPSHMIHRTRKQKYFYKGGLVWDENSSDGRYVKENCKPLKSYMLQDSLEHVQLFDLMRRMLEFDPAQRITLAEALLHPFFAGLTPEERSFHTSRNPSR

Chain of CDK3/Cyclin E (Homo sapiens) (P24864 whole entry, looked up): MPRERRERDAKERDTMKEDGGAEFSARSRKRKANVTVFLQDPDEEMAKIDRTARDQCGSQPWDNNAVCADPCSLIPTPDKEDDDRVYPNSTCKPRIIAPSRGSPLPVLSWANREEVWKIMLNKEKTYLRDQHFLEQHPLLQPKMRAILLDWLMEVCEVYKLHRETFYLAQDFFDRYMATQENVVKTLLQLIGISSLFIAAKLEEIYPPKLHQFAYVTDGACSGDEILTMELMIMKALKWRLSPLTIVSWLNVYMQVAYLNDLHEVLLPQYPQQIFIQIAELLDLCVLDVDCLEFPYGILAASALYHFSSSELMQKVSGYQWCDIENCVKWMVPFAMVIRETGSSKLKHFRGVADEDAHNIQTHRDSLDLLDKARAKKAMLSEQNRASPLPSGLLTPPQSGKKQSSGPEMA
Chain of CDK3/Cyclin E (Homo sapiens) (Q00526 whole entry, looked up): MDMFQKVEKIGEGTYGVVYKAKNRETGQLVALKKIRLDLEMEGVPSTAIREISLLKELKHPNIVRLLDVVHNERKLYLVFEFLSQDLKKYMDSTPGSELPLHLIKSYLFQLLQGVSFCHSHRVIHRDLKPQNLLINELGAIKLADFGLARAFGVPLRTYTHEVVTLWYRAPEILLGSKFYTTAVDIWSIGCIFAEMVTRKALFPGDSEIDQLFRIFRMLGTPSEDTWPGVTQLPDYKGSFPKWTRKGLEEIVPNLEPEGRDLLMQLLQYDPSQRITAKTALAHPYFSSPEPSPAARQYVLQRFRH
Chain of Cyclin-dependent kinase 6 (Homo sapiens) (Q00534 whole entry): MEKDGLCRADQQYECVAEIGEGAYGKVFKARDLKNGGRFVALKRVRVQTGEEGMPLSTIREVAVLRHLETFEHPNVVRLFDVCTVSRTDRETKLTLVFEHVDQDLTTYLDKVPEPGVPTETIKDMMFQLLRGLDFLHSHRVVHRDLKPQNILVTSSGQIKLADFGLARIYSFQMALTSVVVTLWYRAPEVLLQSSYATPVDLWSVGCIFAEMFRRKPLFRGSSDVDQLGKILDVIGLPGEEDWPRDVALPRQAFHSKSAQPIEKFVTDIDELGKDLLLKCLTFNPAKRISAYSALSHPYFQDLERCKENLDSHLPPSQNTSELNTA
Chain of Cyclin-dependent kinase 5 (Homo sapiens) (Q00535 whole entry, looked up): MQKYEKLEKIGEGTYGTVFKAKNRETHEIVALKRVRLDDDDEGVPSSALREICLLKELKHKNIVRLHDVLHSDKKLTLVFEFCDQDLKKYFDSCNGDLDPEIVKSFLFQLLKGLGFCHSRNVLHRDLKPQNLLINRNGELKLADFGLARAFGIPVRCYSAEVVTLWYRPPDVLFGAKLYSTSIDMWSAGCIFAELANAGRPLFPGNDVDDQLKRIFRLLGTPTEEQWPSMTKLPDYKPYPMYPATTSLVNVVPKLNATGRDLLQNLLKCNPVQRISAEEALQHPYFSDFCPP
Chain of Dual specificity protein kinase CLK2 (Homo sapiens) (P49760 whole entry, looked up): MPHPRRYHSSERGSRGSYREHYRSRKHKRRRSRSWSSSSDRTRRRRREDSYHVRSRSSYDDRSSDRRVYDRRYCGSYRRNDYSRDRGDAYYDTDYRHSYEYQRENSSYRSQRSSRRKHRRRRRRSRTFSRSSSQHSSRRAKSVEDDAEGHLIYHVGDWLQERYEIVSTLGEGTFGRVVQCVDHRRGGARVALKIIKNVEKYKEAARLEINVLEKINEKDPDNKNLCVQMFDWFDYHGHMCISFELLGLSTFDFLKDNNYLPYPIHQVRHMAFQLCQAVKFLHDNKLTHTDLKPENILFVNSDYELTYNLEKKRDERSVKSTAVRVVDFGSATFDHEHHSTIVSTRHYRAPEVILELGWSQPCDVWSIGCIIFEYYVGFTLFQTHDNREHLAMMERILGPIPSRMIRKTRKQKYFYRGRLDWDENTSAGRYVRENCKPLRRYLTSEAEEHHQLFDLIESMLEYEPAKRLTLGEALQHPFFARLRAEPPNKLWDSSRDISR
Chain of Cyclin-dependent kinase 4 (Homo sapiens) (P11802 whole entry): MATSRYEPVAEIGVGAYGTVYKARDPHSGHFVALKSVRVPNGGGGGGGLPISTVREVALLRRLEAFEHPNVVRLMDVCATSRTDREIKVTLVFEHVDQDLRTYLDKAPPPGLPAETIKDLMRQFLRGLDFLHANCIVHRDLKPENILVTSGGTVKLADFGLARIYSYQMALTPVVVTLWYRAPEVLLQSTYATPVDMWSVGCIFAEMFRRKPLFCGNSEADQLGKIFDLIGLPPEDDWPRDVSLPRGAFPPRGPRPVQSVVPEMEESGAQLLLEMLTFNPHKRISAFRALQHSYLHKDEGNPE

A word on the inhibition: it is the drop in the measured response relative to a control, in per cent. Regarding `CC1=C(C(=O)Nc2ccc3[nH]nc(C)c3c2)C(c2ccc(C(F)(F)F)cc2)CC(=O)N1` (stereo not given), the inhibition in experiment [1] was 1.51%; in [2] it was 4.22%; in experiment [3], 7.29%; in experiment [4], 2.58%; in [5] it was 6.22%; in experiment [6] it was 7.14%. The inhibition in experiment [7] was 10.2%; in [8], 1.85%; in [9], 9.04%; in experiment [10], 2.28%.
Take `CS(=O)(=O)Nc1ccc(-c2cc(-c3ccccc3)cc(C(N)=O)c2N)cc1`: the inhibition in experiment [1] is -1.91%; in experiment [2] it was 0.62%; in experiment [3], 1.63%; in [4] it was 0.11%; in experiment [5], 0.2%; in experiment [6], -0.52%. In addition, the inhibition in experiment [7] is -0.55%; in experiment [8] it was 0.11%; in experiment [9], 2.34%; in experiment [10] it was 0.2%.
`CS(=O)(=O)CCNCc1ccc(-c2ccc3ncnc(Nc4ccc(OCc5ccccc5)cc4)c3c2)o1`: the inhibition in [1] is -0.81%; in experiment [2] it was 1.16%; in experiment [3], 2.98%; in experiment [4], 0.58%; in experiment [5] it was 2.07%; in experiment [6] it was -1.55%. The inhibition in experiment [7] was 1.12%; in experiment [8] it was 0.03%; in experiment [9], 0.73%; in experiment [10] it was 0.41%.
Regarding `COc1ccc2ncn(-c3cc(O[C@H](C)c4ccccc4C(F)(F)F)c(C(N)=O)s3)c2c1`, the inhibition in experiment [1] is -1.57%; in experiment [2], 0.47%; in [3], 2.89%; in experiment [4], 0.13%; in experiment [5] it was 1.21%; in [6], -4.17%. The inhibition is -1.08% in experiment [7], 0.34% in [8], 5.08% in experiment [9] and -0.05% in experiment [10].
Take `COc1c(C(N)=O)cc(-c2ccc(Cl)cc2)cc1-c1ccc(S(N)(=O)=O)cc1`: the inhibition in experiment [1] was -0.77%; in experiment [2], 3.98%; in experiment [3] it was 3.06%; in experiment [4] it was 0.65%; in [5], 0.17%; in experiment [6], -0.9%. Further, the inhibition in experiment [7] was -0.36%; in experiment [8], 3.22%; in [9], 5.16%; in experiment [10], 0.71%.
For `N#Cc1cccc(Nc2ncc(-c3ccccc3)o2)c1`, the inhibition was found to be 40.2% in [1]; 3.86% in experiment [2]; 26.7% in experiment [3]; 4.45% in experiment [4]; 30.5% in experiment [5]; 21.9% in [6]. Further, the inhibition amounted to 63% in experiment [7], 1.44% in [8], 9.1% in experiment [9] and 1.7% in [10].
Regarding `CN(c1ccc(NC(=O)NCCN2CCOCC2)cc1)c1ccnc(Nc2ccc(CS(C)(=O)=O)cc2)n1`, the inhibition is 0.92% in experiment [1]; 0.98% in [2]; 2.06% in experiment [3]; 0.44% in experiment [4]; 2.44% in experiment [5]; 5.26% in [6]. The inhibition in experiment [7] was 4.21%; in [8], -0.8%; in [9], 2.52%; in experiment [10], 0.77%.
For `Cc1cc(O)cc(C)c1/C=C/c1cncc(C(=O)OC(C)(C)C)c1`, the inhibition in experiment [1] came out at 1.16%; in experiment [2], 2.59%; in experiment [3], 3.59%; in [4], 0.74%; in experiment [5], 2.53%; in experiment [6], 3.38%. Further, the inhibition was 5.01% in experiment [7], 0.65% in [8], 0.81% in [9] and 3.45% in experiment [10].
In the case of `Cc1nnc(-c2cccc(-c3ccc(C(=O)NCC4CC4)cc3)c2)o1`, the inhibition in experiment [1] was -0.73%; in [2], 1.46%; in experiment [3], 2.47%; in [4], 0.47%; in experiment [5] it was 1.45%; in [6], 2.21%. Further, the inhibition in experiment [7] stood at 4.2%; in experiment [8] it was 1.61%; in [9], 1.14%; in [10], 2.84%.
For `NS(=O)(=O)c1cccc(N/C=C2\C(=O)Nc3ccccc32)c1`, the inhibition came to 11.3% in experiment [1]; 5.5% in experiment [2]; 18.1% in [3]; 2.87% in experiment [4]; 16.5% in experiment [5]; 2.67% in experiment [6]. For the same compound, the inhibition in experiment [7] is 55.6%; in experiment [8] it was 2.13%; in [9], 13.7%; in experiment [10], 1.92%.
In the case of `CCn1c(-c2nonc2N)nc2cncc(C(=O)NCCNC)c21`, the inhibition is 0.12% in experiment [1]; 1.73% in [2]; 3.94% in experiment [3]; -0.65% in experiment [4]; 0.97% in [5]; -0.66% in experiment [6]. Also, the inhibition in [7] is 1.38%; in experiment [8], 1.2%; in [9], 10.5%; in experiment [10], -2.71%.
`CCS(=O)(=O)c1ccc(OC)c(Nc2ncc(-c3cccc(F)c3)o2)c1`: the inhibition in [1] is -2.15%; in [2], 2.69%; in [3] it was 4.19%; in [4] it was 0.21%; in experiment [5], 1.39%; in experiment [6] it was 3.05%. The inhibition in experiment [7] is 1.82%; in experiment [8], 13%; in [9] it was 63.1%; in experiment [10] it was 2.49%.
On to `CC1(C)CC(n2cnc(-c3ccc(F)cc3)c2-c2ccnc(N)n2)CC(C)(C)N1`, for which the inhibition in experiment [1] is -0.65%; in [2] it was 1.99%; in [3], 2.08%; in experiment [4], 0.25%; in experiment [5], 0.14%; in experiment [6], -2.02%. The inhibition in experiment [7] came out at 1.29%; in experiment [8], 0.85%; in experiment [9], 0.02%; in experiment [10] it was 0.82%.
For `O=C(O[C@H]1CN[C@H](C#Cc2cc3ncnc(Nc4ccc5c(ccn5Cc5cc(F)ccc5F)c4)c3s2)C1)N1CCOCC1`, the inhibition in experiment [1] is -2.16%; in experiment [2] it was 2.17%; in [3], 1.93%; in experiment [4], 1.09%; in [5], 0.14%; in experiment [6] it was -1.14%. Moreover, the inhibition in experiment [7] was 1.5%; in experiment [8], 1.29%; in experiment [9], 0.52%; in experiment [10], 1.27%.
`COc1ccc(-c2nn3ncccc3c2-c2ccnc(Nc3ccc(F)c(F)c3)n2)cc1`: the inhibition in experiment [1] amounted to 0.42%; in [2], 0.25%; in experiment [3], 1.71%; in experiment [4], 0.48%; in [5], 1.15%; in experiment [6] it was 5.13%. In addition, the inhibition was 3.48% in experiment [7], -1.03% in [8], 0.41% in experiment [9] and 2.08% in experiment [10].
